Several values for one entry are separate records, joined by “and”; a condition that tells them apart may be missing. Equal entries are not always repeated. Results filed as inconclusive are left out. A call without a number means that no potency is given here. Activity calls are given as the source filed them. Unless noted, the call rests on the fitted dose curve; in most records, active means well fitted curve in the direction sought with a large enough effect; inconclusive means small, poorly fitted or top-dose-only effect, or another doubt; inactive means no such curve, though single readings can be large; an effect the other way counts as inactive or inconclusive.
How the values were obtained:
[1] = target: Transient receptor potential cation channel subfamily V member 1 (Homo sapiens) (UniProt Q8NER1); test: HTS Assay for Compounds that Act as Enhancers of the Vanilloid Receptor 1 (AID 488979)
Chain of Transient receptor potential cation channel subfamily V member 1 (Homo sapiens) (Q8NER1 whole entry, looked up): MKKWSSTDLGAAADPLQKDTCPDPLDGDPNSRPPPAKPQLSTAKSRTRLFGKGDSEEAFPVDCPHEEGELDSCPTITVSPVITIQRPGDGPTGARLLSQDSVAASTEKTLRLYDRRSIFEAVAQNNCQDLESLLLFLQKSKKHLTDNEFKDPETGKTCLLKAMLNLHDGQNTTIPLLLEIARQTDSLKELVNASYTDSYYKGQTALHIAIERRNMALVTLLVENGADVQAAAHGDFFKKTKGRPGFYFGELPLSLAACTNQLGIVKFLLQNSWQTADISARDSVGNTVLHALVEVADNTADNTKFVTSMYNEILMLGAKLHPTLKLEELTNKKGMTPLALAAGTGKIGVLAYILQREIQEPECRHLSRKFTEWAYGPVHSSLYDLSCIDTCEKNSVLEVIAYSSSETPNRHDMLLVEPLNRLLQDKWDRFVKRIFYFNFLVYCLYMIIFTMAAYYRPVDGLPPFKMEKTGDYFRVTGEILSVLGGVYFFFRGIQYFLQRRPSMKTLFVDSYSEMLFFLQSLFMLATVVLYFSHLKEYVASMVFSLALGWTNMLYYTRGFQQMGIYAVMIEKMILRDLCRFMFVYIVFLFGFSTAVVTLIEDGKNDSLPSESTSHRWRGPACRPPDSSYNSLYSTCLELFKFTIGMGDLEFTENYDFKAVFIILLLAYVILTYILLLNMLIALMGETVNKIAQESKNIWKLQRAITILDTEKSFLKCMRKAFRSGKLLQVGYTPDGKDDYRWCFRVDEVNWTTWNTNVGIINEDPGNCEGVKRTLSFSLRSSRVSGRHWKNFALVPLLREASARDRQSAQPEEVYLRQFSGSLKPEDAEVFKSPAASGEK
In short: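 Calcium influx kinetics via Fluo-8 (480/520 nm) in TRPV1-expressing cells, 2000/well cultured overnight at 35.5C. Compound-alone read 3 min (agonist phase), followed by EC20 capsaicin challenge for 2 min (enhancer phase).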

[2] = target: Thyrotropin receptor (Homo sapiens) (UniProt P16473); test: qHTS Assay for Antagonists of the Thyroid Stimulating Hormone Receptor (AID 488980); further: series mostly up to about 58 µM
Chain of Thyrotropin receptor (Homo sapiens) (P16473 whole entry, looked up): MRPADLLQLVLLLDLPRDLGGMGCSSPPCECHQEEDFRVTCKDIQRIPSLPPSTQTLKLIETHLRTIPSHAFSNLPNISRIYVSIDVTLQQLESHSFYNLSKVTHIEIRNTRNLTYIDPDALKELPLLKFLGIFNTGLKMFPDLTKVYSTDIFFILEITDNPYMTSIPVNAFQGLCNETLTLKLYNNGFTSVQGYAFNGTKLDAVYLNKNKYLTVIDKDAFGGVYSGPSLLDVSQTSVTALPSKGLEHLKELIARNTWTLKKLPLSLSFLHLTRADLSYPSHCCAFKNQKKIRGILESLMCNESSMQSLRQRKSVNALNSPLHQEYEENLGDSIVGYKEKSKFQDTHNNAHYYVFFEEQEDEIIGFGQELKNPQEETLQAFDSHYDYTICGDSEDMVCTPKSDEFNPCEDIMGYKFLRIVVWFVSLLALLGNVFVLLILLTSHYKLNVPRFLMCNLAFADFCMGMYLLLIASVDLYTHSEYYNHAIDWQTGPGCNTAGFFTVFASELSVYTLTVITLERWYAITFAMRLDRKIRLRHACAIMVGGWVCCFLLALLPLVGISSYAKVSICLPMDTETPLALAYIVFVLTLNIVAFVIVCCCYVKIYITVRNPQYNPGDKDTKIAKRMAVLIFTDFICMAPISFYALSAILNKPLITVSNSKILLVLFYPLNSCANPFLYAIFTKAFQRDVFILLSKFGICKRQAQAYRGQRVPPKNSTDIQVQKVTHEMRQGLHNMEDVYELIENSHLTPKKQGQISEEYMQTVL
In short: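 TSHR-HEK293 cells; 70 uM RO 20-1724 PDE inhibitor; compound + EC80 TSH (4 nM final); anti-cAMP cryptate antibody/cAMP-d2 in lysis buffer, 30 min RT; HTRF 665/620 nm read.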

[3] = target: D(1A) dopamine receptor (Homo sapiens) (UniProt P21728); test: HTS Assay for Allosteric Agonists of the Human D1 Dopamine Receptor: Primary Screen for Agonists (AID 488981)
Chain of D(1A) dopamine receptor (Homo sapiens) (P21728 whole entry, looked up): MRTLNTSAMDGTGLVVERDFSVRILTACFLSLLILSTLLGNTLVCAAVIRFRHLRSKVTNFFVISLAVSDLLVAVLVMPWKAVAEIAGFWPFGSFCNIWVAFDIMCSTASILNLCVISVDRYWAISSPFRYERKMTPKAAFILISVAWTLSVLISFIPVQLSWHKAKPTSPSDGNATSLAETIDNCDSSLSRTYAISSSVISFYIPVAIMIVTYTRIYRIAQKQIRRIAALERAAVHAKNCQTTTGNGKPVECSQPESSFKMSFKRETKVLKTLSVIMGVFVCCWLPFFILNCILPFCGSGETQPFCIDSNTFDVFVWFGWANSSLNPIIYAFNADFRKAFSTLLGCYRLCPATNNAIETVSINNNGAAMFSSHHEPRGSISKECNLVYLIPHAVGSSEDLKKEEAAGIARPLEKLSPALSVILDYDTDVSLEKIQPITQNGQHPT
In short: (§1)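 Calcium flux in an inducible, force-coupled HEK293 Trex D1 line (overnight at 30 C): agonist mode is the 180 s kinetic read after compound; potentiator mode is the following 180 s read after dopamine at EC20.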

[4] = target: D(1A) dopamine receptor (Homo sapiens) (UniProt P21728); test: HTS Assay for Allosteric Agonists of the Human D1 Dopamine Receptor: Primary Screen for Potentiators (AID 488982)
In short: as §1

[5] = target: D(1A) dopamine receptor (Homo sapiens) (UniProt P21728); test: HTS Assay for Allosteric Agonists of the Human D1 Dopamine Receptor: Primary Screen for Antagonists (AID 488983);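 further: calcium flux response to an EC80 dopamine challenge measured with no-wash dye; nearly all actives have a fitted effect of over 65% in size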
In short: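 Tetracycline-induced HEK293 T-REx cells expressing force-coupled D1 were plated overnight at 30 C, dye-loaded for calcium, and read kinetically. Compounds were pinned in, then an EC80 dopamine challenge followed after 180 s to reveal antagonism.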

[6] = Validation screen for small molecules that induce genotoxicity in human embryonic kidney (HEK293T) cells expressing luciferase-tagged ELG1 (AID 493106)
In short: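 HEK293T cells expressing luciferase-tagged ELG1 were exposed to compound or DMSO vehicle for 16 hr at 37 °C, 5% CO2. Genotoxic stress raises ELG1 levels, so increased luciferase signal after ONE-Glo addition and 30 min at room temperature marks hits.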

[7] = target: ATPase family AAA domain-containing protein 5 (Homo sapiens) (UniProt Q96QE3); test: Validation screen for small molecules that inhibit ELG1-dependent DNA repair in human embryonic kidney (HEK293T) cells expressing luciferase-tagged ELG1 (AID 493107);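 further: cells co-treated with the DNA-damaging agent 5-fluorouridine alongside compound; series mostly up to about 46 µM; inhibitors lower the ELG1-luciferase luminescence signal; nearly all actives have a fitted effect of over 70% in size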
In short: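 HEK293T cells expressing luciferase-tagged ELG1 were co-treated with 5-fluorouridine and compound or DMSO for 16 hr at 37 °C, 5% CO2. Luciferase activity was then read with ONE-Glo after 30 min at room temperature; suppressed signal indicates blocked ELG1 function.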

[8] = target: Thyrotropin-releasing hormone receptor (Homo sapiens) (UniProt P34981); test: qHTS for Small Molecule Agonists and Allosteric Enhancers of Human TRH Receptor: Validation Screen for Agonists (AID 493127;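 active means calcium activation more than 3 SD above the typical response in the agonist read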;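 further: intracellular calcium rise by fluo-8 fluorescence before TRH EC20 addition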); settings: TRH receptor agonist cell assay; at 2 µM; stronger effect = higher value
Chain of Thyrotropin-releasing hormone receptor (Homo sapiens) (P34981 whole entry, looked up): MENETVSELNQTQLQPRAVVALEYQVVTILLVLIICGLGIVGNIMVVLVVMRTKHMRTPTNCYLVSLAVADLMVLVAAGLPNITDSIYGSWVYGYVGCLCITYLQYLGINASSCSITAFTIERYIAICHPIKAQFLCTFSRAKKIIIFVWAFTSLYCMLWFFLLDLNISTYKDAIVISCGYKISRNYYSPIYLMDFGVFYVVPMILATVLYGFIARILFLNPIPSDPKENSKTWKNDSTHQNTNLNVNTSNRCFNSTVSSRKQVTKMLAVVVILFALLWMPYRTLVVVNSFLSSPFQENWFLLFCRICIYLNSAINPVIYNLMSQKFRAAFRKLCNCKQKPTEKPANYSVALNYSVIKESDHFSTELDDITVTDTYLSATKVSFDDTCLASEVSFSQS
In short: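 TRHR-expressing cells were plated overnight in serum-containing medium, then loaded with fluo-8 calcium dye at room temperature for 30 min–1.5 h. After a 10 s baseline, compound was pin-transferred and calcium fluorescence (ex 480/em 530) read kinetically for agonist response.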

[9] = Nrf2 qHTS screen for inhibitors: Validation (AID 493153; active means well fitted inhibition curve with a large enough effect in the main read-out, with a control signal flat, not every such curve was filed as active); settings: Potency: luciferase luminescence; viability change: measured here: cytotoxicity max response
In short: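 A549 cells carrying an ARE-driven firefly luciferase reporter, in 5% FBS OPTI-MEM, were treated with compounds in concentration-response for 18-24 h at 37°C. Viability was read by CellTiter-Fluor fluorescence, then Nrf2 activity by luciferase luminescence.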

[10] = qHTS for Inhibitors of Cell Surface uPA Generation: Validation Assay (AID 493164);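 further: RAW 264.7 macrophage cells exposed to compound for 18 h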
In short: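 RAW 264.7, 4000 cells/well, o/n plating; cpd 7-pt 1:5 dilution 2.45 nM–38.3 uM final; 18 h, 37 C/5% CO2; ATP-Lite, 5 s luminescence exposure.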

[11] = target: Galactokinase (Homo sapiens) (UniProt P51570); test: qHTS Validation Assay for Inhibitors of Human Galactokinase (GALK) (AID 493189)
Chain of Galactokinase (Homo sapiens) (P51570 whole entry, looked up): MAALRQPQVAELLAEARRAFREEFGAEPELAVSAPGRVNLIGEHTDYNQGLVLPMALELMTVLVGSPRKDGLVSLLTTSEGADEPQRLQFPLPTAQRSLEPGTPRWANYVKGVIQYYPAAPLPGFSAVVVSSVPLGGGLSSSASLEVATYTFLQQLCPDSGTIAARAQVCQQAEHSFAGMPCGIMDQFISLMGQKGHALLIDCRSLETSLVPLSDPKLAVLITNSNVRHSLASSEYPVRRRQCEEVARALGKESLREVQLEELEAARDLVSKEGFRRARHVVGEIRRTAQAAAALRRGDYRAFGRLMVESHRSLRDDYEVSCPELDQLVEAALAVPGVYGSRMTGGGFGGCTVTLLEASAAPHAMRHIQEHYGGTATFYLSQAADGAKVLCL
In short: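 Luminescence from leftover ATP (Kinase-Glo Plus, 10 min) served as read-out after a 1 h room-temperature reaction of 5 nM GALK, 100 uM galactose and 35 uM ATP at pH8.0.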

[12] = Validation screen for small molecules that induce DNA re-replication in SW480 colon adenocarcinoma cells (AID 504364)
In short: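 SW480 cells seeded at 250 per well were exposed to compound or DMSO for 48 hr at 37 C, 5% CO2, then stained with Hoechst for 40 min. DNA content per nucleus was imaged (405 nm ex, 500-530 nm em).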

[13] = target: Phosphoglycerate kinase, glycosomal (Trypanosoma brucei brucei) (UniProt P07378); test: qHTS Validation Assay to Find Inhibitors of Phosphoglycerate Kinase (AID 504547)
Chain of Phosphoglycerate kinase, glycosomal (Trypanosoma brucei brucei) (P07378 whole entry, looked up): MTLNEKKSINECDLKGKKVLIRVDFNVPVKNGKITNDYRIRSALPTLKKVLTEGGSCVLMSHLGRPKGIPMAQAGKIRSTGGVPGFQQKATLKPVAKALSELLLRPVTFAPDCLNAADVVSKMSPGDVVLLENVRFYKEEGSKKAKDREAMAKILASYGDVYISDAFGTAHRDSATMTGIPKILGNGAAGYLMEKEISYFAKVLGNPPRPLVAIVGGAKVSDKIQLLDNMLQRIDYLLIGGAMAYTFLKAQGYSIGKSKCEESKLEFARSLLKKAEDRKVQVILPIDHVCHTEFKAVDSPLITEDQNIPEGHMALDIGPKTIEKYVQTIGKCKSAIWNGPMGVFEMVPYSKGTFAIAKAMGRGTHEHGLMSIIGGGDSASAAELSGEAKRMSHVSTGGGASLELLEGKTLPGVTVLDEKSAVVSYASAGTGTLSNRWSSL
In short: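 Inhibition of the enzyme is judged by a Kinase-Glo Plus luminescent signal following a one-hour incubation at room temperature. Because 1,3-BPG is unstable, it is made in situ by GAPDH at 100nM final; no-PGK wells define the baseline.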

[14] = target: phosphoglycerate mutase (Leishmania major) (UniProt Q4Q090); test: qHTS Validation Assay to Find Inhibitors of Phosphoglycerate Mutase (AID 504548); settings: Potency: inhibition qHTS; further: series mostly up to about 58 µM
Chain of phosphoglycerate mutase (Leishmania major) (Q4Q090 1-553): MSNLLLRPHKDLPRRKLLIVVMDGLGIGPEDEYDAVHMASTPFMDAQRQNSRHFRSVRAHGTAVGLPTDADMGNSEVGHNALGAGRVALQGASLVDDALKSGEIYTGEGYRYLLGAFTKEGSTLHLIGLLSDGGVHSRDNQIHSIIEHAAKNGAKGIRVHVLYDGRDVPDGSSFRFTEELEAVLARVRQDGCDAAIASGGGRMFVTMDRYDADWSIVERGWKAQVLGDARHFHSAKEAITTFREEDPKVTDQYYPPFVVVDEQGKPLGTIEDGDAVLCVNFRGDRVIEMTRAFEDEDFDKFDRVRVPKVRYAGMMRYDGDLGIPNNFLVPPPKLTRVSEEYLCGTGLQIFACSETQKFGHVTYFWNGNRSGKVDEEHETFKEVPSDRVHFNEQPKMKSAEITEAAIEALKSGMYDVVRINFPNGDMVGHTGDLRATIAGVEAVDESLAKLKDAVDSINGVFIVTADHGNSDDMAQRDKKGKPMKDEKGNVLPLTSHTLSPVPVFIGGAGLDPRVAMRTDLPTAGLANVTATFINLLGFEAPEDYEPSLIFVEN
In short: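 Lm PGAM 1.25nM final; 100 mM TEA pH 7.6, 5 mM MgCl2, 0.01% Tween-20; 45 min RT; Kinase-GloPlus, 10 min; end-point luminescence. Enzyme-free wells as negative controls.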

[15] = target: Ubiquitin carboxyl-terminal hydrolase 1 (Homo sapiens) (UniProt O94782); test: Inhibitors of USP1/UAF1: Pilot qHTS (AID 504865); further: nearly all actives have a fitted effect of over 35% in size; further: potency means the concentration at half of the fitted maximal effect
Chain of Ubiquitin carboxyl-terminal hydrolase 1 (Homo sapiens) (O94782 whole entry, looked up): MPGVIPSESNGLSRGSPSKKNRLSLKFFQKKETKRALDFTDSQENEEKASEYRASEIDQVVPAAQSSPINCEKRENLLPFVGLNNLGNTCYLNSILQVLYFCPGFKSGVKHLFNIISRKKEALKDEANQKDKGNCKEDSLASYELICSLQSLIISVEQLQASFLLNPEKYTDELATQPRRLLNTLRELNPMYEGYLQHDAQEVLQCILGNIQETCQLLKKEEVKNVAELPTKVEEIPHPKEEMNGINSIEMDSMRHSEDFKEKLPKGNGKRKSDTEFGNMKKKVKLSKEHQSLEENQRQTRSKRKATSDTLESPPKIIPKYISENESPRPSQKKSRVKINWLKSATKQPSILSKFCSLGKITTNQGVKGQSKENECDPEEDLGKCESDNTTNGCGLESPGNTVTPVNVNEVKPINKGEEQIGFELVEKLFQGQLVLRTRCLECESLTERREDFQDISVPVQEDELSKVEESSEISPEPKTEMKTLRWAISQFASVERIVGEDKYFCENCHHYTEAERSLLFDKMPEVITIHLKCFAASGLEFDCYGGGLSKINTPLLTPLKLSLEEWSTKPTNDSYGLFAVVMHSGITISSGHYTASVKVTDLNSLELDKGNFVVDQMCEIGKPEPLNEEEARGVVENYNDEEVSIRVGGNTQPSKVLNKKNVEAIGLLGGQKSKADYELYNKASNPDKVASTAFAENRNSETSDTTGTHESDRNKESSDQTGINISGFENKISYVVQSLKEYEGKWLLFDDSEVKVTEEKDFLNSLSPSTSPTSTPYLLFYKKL
In short: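 1nM USP1/UAF1 + cpd, 15 min RT; start w/ Ub-Rho 150nM final; kinetic FL 480/540 nm, 6 reads q60 s. Buffer 50mM HEPES pH 7.8, 0.5mM EDTA, 1mM TCEP, 0.01% Tween-20, 0.1 mg/ml BSA.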

[16] = qHTS for Inhibitors of ATXN expression: Validation of Cytotoxic Assay (AID 588349)
In short: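 HEK293 cells were dosed with titrated compounds for 72 hr at 37 degrees C. Viability was read by CellTiter Glo luminescence, with intracellular ATP as the marker of cell survival.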

[17] = qHTS for Inhibitors of ATXN expression: Validation (AID 588378); further: series mostly up to about 57 µM; nearly all actives have a fitted effect of over 75% in size
In short: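 Cells: HEK293-ATXN2-FFLuc, phenol-red free DMEM, 2 h attachment. Compound pin-transfer, 24 h, 37 degrees C, 5% CO2. CellTiter-Fluor 30 min, Ex405/Em525; Bright-Glo 5 min, luminescence 2 s exposure.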

[18] = target: Peptidyl-prolyl cis-trans isomerase NIMA-interacting 1 (Homo sapiens) (UniProt Q13526); test: qHTS Validation Assay to Find Inhibitors of Pin1 (AID 504536; active means well fitted inhibition curve with a large enough effect in the polarisation, with a control signal flat, not every such curve was filed as active; the % refers to the polarisation)
Chain of Peptidyl-prolyl cis-trans isomerase NIMA-interacting 1 (Homo sapiens) (Q13526 whole entry, looked up): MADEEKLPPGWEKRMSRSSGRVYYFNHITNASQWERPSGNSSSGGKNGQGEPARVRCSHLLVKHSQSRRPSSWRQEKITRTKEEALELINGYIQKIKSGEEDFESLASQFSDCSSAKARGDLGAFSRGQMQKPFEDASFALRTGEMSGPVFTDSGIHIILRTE
In short: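 Fluorescence polarization competition: compounds (titration) displace HiFluor-488-labeled Pin1-1b peptide from Pin1 (0.3 uM final) in pH 7.5 HEPES buffer with DTT, 10 min at room temperature; %Activity normalized to no-enzyme wells, curves fitted.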

Structure (SMILES)	outcome [1]	outcome [2]	Potency [3]	Potency [4]	Potency [5]	Potency [6]	Potency [7]	activation [8]	Potency [9]	viability change [9] [%]	outcome [10]	Potency [11]	Potency [12]	Potency [13]	Potency [14]	Potency [15]	Potency [16]	Potency [17]	Potency [18]
Cc1nc(N=Nc2cc(S(=O)(=O)O)c3cc([N+](=O)[O-])cc(S(=O)(=O)O)c3c2)c(COP(=O)(O)O)c(C=O)c1O	inactive	inactive	inactive	inactive	inactive	inactive	inactive	0.25% (inactive)	inactive	-14.8	inactive	inactive	inactive	inactive	inactive	50.1 µM (active) and 39.8 µM (active)	inactive	inactive	–
O=C(O)/C(=C/c1c(C(=O)O)[nH]c2cc(Cl)cc(Cl)c12)c1ccccc1	inactive	inactive	inactive	inactive	inactive	inactive	inactive	1.12% (inactive)	inactive	4.57	inactive	–	inactive	inactive	inactive	inactive	inactive	inactive	inactive
Clc1nccc2c1ccc1ccccc12	inactive	inactive	inactive	inactive	inactive	inactive	inactive	-6.94% (inactive)	–	–	–	inactive	inactive	inactive	–	inactive	inactive	inactive	inactive
COc1ccc2c(c1)c(CC(=O)O)c(C)n2Cc1ccc(Cl)cc1	inactive	inactive	inactive	inactive	inactive	inactive	inactive	-0.188% (inactive)	–	–	inactive	inactive	inactive	inactive	inactive	inactive	inactive	inactive	inactive
CC(C)C[C@H](NC(=O)C1OC1C(=O)O)C(=O)NCCCCN=C(N)N (stereo partly specified)	inactive	inactive	inactive	inactive	inactive	inactive	inactive	0% (inactive)	–	–	–	inactive	inactive	inactive	–	inactive	–	–	inactive
O=c1[nH]c2ccccc2c2ccccc12	inactive	inactive	inactive	inactive	inactive	inactive	inactive	-4.5% (inactive)	–	–	inactive	inactive	inactive	inactive	inactive	–	inactive	inactive	inactive
C/C(=C\c1ccc(C(=O)O)cc1)c1ccc2c(c1)C(C)(C)CCC2(C)C	inactive	inactive	inactive	inactive	inactive	inactive	inactive	-6% (inactive)	–	–	inactive	inactive	inactive	inactive	inactive	31.6 µM (active)	inactive	inactive	–
O=C(O)C1CN(CCCP(=O)(O)O)CCN1 (stereo unspecified)	inactive	inactive	inactive	inactive	inactive	inactive	inactive	0.188% (inactive)	inactive	8.53	inactive	inactive	inactive	inactive	inactive	inactive	inactive	inactive	–

From PubChem BioAssay (NCATS)
